# Source: PubChem BioAssay (Tox21)
# A number with no mark means an inactive call. Active and inactive are the calls of the source. Calls come from the whole dose curve; as a rule, active = well fitted curve in the direction sought with a large enough effect in the repeat runs; inconclusive = weak or mixed curves; inactive = flat fitted curve, though single readings scatter.
# Assay: qHTS assay to test for compound auto fluorescence at 535 nm (green) in HEK293 cells (AID 720680)
# Settings: green autofluorescence 485/535 nm; series mostly up to 91.3 µM; fluorescence, % of fluorescein: at the top concentration
# Description: U.S. Tox21 Program National Center for Advancing Translational Sciences [NCATS] NIH Chemical Genomics Center [NCGC] U.S. Environmental Protection Agency [EPA] National Institutes of Environmental Health Sciences [NIEHS] National Toxicology Program [NTP] U.S. Food and Drug Administration [FDA] Tox21 Assay Overview: Compound auto fluorescence often interferes with screening of the compound library against various biological targets and signaling pathways. Some of these compounds may have fluorophoric properties. Such properties may interfere with the assay outputs resulting in false positives and/or negatives. To decrease such complications and ensure the compound activities are relevant in terms of biological response, the Tox21 10K compound library was screened for auto fluorescence. From the fluorophores used as reporter signals in our screening assays, the auto fluorescence equivalencies of compounds against three fluorophores have been evaluated: Triamterene, Fluorescein and Rose Bengal sodium for blue, green and red fluorescence, respectively. The fluorescence intensities were measured using Excitation/Emission wavelengths at 405/460nm, 485/535nm and 540/590nm for blue, green and red labels, respectively. This assay includes the green fluorescence data.
# Tox21 Assay Protocol Summary: 2,000 HEK293 cells in 5 uL of culture medium containing 10% dialyzed FBS per well were dispensed into black wall/clear bottom 1536-well plates using a Multidrop Combi Dispenser (Thermo Scientific). The assay plates were incubated for 4-5 hr at 37C to allow cell attachment to the well bottom, followed by the transfer of 23 nL compound or DMSO vehicle by a pintool work station (Kalypsys, San Diego, CA). After the assay plates were incubated overnight at 37C and 5% CO2, fluorescence intensities in the assay plates were measured by an Envision (PerkinElmer, Shelton, CT) plate reader using three labels for measuring blue, green and red fluorescence at […] 460, 535 and 590nm respectively.
# % is set by controls: 0 for no effect and ±100 for the full control effect.
Structure (SMILES),"fluorescence, % of fluorescein",outcome
C[n+]1cc2c3c(ccc2c2ccc4cc5c(cc4c21)OCO5)OCO3,0.0024% [at 46 µM],
Cc1c(C)c2c(c(C)c1O)CCC(C)(COc1ccc(CC3SC(=O)NC3=O)cc1)O2 (stereo not given),,inactive
Oc1ccc2cc(SSc3ccc4cc(O)ccc4c3)ccc2c1,,inactive
CCC(C)(C)C1CCCCC1OC(C)=O (stereo not given),0.0218%,
OCCN(CCO)c1nc(N2CCCCC2)c2nc(N(CCO)CCO)nc(N3CCCCC3)c2n1,3.77% [at 46 µM],
C1CCCC1,0.0133%,
CC(=O)N1CCN(c2ccc(OC[C@H]3CO[C@](Cn4ccnc4)(c4ccc(Cl)cc4Cl)O3)cc2)CC1,,inactive
CCCCCCCCCCC=O,0.029% [at 95.7 µM],
OCCN1CCN(CC/C=C2/c3ccccc3Sc3ccc(C(F)(F)F)cc32)CC1,0.006% [at 46 µM],
COc1ccc(CN2CCN(C(c3ccc(F)cc3)c3ccc(F)cc3)CC2)c(OC)c1OC,0.0735% [at 46 µM],
C[C@H]1[C@H]2CC[C@H]3[C@@H]4CC=C5C[C@@H](N(C)C)CC[C@]5(C)[C@H]4CC[C@]23CN1C,-0.22% [at 46 µM],
O=C(NO)C1(NS(=O)(=O)c2ccc(Oc3ccc(F)cc3)cc2)CCOCC1,0.0212%,
COc1ccc(-c2ccc3cc(C(=O)O)ccc3c2)cc1C12CC3CC(CC(C3)C1)C2,-0.0014% [at 46 µM],
N#CSc1ccc(N)c([N+](=O)[O-])c1,-0.13%,
O=c1[nH]cnc2nc[nH]c12,-0.152% [at 46 µM],
CCCCCCC[N+](CC)(CC)CCCCc1ccc(Cl)cc1,0.0325% [at 18.6 µM],
Fc1ccc([C@@H]2CCNC[C@H]2COc2ccc3c(c2)OCO3)cc1,-0.101% [at 46 µM],
CCC(N)(CO)CO,-0.032%,
CCC(C)Nc1ccc(NC(C)CC)cc1 (stereo not given),0.341% [at 95.7 µM],
O=C1CCCc2c1cc1ccc3cccc4ccc2c1c34,0.0429% [at 95.7 µM],

Structure (SMILES),"fluorescence, % of fluorescein",outcome
CCCCCCCCn1sc(Cl)c(Cl)c1=O,0.0051%,
CC(C)(C)C(=O)OCOC(=O)C1N2C(=O)CC2S(=O)(=O)C1(C)C (stereo not given),-0.0781% [at 46 µM],
CNCc1cc(F)ccc1Oc1ccc(Cl)c(Cl)c1,0.162%,
CSc1cnc(C)cn1,-0.033% [at 203 µM],
COCCCC/C(=N\OCCN)c1ccc(C(F)(F)F)cc1,0.093% [at 46 µM],
CCCCCCCC[N+](CCCCCCCC)(CCCCCCCC)CCCCCCCC,0.0434%,
Cc1cccc(S(=O)(=O)O)c1C,-0.0355%,
Cc1cc(O)c(Cl)c(C)c1Cl,0.0054%,
Cc1cccc2c1cc1ccc3cccc4ccc2c1c34,0.193% [at 95.7 µM],
O=C(NOCC1CC1)c1ccc(F)c(F)c1Nc1ccc(I)cc1Cl,-0.0061% [at 46 µM],
C=C(C)C(=O)OCC[N+](C)(C)C,0.109%,
C[C@@H](NCCCc1cccc(C(F)(F)F)c1)c1cccc2ccccc12,0.0075% [at 46 µM],
CC(C)(C)CC(C)(C)c1ccc(O)c(Cc2ccc(Cl)cc2Cl)c1,-0.0281% [at 46 µM],
CN(C)c1ccc(SC#N)cc1,-0.0412%,
CCCCCCCCCCn1cc[n+](CCCCCCCCCC)c1C,-0.0931%,
N=C1N=C(N)c2ccccc21,-0.1%,
COc1ccc(C(=O)/C(Br)=C\C(=O)O)cc1,,inactive
COc1cc(-c2nc(NC(=O)c3cc4cc(C)cc(C)c4n3CC(=O)O)sc2CCC2CCCCC2)c(OC)cc1Cl,0.0092%,
Cc1cc(C2CCCCC2)n(O)c(=O)c1,0.0799% [at 18.6 µM],
CCOC(=O)O[C@H](C)OC(=O)c1ccc2c(c1)cc(C(=O)NC1CCN(C(C)C)CC1)n2Cc1cc(-c2ccc(Cl)s2)on1,-0.0602%,
